Bioassay records deposited in PubChem BioAssay by National Center for Advancing Translational Sciences (NCATS).
Ub-GFP proteasome: inhibits proteasome, raising ubiquitin-GFP reporter fluorescence | Potency, µM (highest dose often 45.9 µM), hits mostly activators | Ubiquitin-GFP reporter cells, proteasome inhibition, GFP fluorescence; response scale: untreated = 0%, 10 µM MG-132 = 100% | 67,000 tested, under 10 active | AID 526; active = well fitted activation curve with a large enough effect, not every such curve was filed as active; inconclusive = small, poorly fitted or top-dose-only effect, or another doubt; inactive = no such curve, though single readings can be large or run the other way
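Proteasome block read as GFP accumulation: ubiquitin(G76V)-GFP U2OS cells exposed to compound (2.9 nM–46 uM) for 4 hr at 37 C. Normalization used untreated cells as 0% and 10 uM MG-132 as 100%; concentration-response curves fitted.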
Bst PK mod: modulators of Bacillus stearothermophilus pyruvate kinase; purified pyruvate kinase, luminescence ATP production; ribose 5-phosphate activator present at AC10; Potency, µM; 1.2% of 51,000 active; in the data active = potency below about 11 µM; inconclusive = mostly about 12 µM to 25 µM;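 the screen sought inhibitors and activators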
Epigenetic mod: epigenetic modulators derepressing GFP locus in mouse cells; mouse C127i GFP locus derepression, cytometry, 30 h; Potency, µM (series often up to 46.1 µM); 0.09% of 68,000 active; AID 597
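Murine C127i mammary cells carrying a silenced, stably integrated CMV-driven GFP reporter were treated with compound for 30 hours at 37 C. After PBS washes, GFP-positive cells were counted by laser-scanning microplate cytometry.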
FLuc inh: firefly luciferase inhibition. P08659. purified firefly luciferase, luminescence, 8 min. Potency, µM (top dose mostly 57.1 µM), actives largely listed as inhibitors. 2.2% of 72,000 active. AID 411; note: nearly all actives have a fitted effect of over 40% in size
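Here, luciferase activity is measured as luminescence following an 8 min room-temperature reaction at 10 uM ATP, pH 7.2. Every library sample is titrated.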
HBB splice mod: alters splicing of the hemoglobin beta chain | 0.06% of 65,000 active | AID 925 | Potency, µM (titrated, usually from 46.1 µM), actives largely listed as activators | HBB splicing reporter cell assay, activation; EGFP reporter with mutant IVS2-654 intron; response scale: normalised to 500 nM splice-correcting PNA
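Compounds were applied for 2 days to HeLa EGFP-654 cells, 500/well in Optimem with 2% FCS. The reporter's EGFP is disrupted by mis-splicing of beta-globin intron IVS2-654. Readout: summed well GFP fluorescence from 488 nm laser scanning; reference was 500 nM antisense […] 654 PNA.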
GBA mod: alters purified human glucocerebrosidase activity | purified enzyme, resorufin glucoside fluorescence (screen aimed at inhibitors), 20 min | P04062 | Potency, µM | 1.1% of 48,000 active; in the data active = potency below about 15 µM; inconclusive = mostly about 16 µM to 33 µM;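 note: the screen sought inhibitors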
Target sequence (P04062 whole entry, looked up): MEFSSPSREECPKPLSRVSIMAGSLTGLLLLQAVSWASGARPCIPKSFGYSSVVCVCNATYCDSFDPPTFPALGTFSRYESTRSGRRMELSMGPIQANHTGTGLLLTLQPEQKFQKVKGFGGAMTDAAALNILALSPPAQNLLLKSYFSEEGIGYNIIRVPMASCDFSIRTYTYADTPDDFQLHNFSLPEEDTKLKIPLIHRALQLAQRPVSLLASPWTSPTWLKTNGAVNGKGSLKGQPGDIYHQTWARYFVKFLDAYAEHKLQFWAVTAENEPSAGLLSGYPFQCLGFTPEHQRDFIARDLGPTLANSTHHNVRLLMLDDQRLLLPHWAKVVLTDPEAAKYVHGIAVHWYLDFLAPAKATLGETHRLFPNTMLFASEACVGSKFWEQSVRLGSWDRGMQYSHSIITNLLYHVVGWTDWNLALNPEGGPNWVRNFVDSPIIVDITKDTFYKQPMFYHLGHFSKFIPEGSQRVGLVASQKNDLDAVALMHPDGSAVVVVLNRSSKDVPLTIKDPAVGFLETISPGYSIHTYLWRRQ
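Wild-type enzyme at 0.2 nM final in 50mM citric acid/KH2PO4, 10mM sodium taurocholate, 0.01% tween-20, pH 5.9, with resorufin beta-D-glucopyranoside at 30 uM final. Compounds titrated, 20 min at RT, red fluorescence read; AC50 from titration.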
Hits are given with their value; [ ] = dose if it differs, or a comment. This is a sample that favours compounds with a hit; in the whole collection about 3.3% have one here. Unless noted, calls come from the whole dose curve; as a rule, active = well fitted curve in the direction sought with a large enough effect; inconclusive = small, poorly fitted or top-dose-only effect, or another doubt; inactive = no such curve, though single readings can be large; an effect the other way counts as inactive or inconclusive.

Results for CCOC(=O)C1=C(c2ccccc2)NC(SCC(=O)Nc2ccc(C)cc2)=C(C#N)C1c1ccco1 (stereo not given) ?
Ub-GFP proteasome: inactive; Bst PK mod: inactive; Epigenetic mod: inactive; FLuc inh: inactive; HBB splice mod: inactive; GBA mod: 11.9

How did O=c1c(O)c(-c2ccc(O)c(O)c2)oc2c(OC[C@H]3O[C@@H](O)[C@@H](O)[C@H](O)[C@@H]3O)c(O)cc(O)c12 do in these assays?
Ub-GFP proteasome: inactive; Epigenetic mod: inactive[9.22 µM]; FLuc inh: inactive[11.4 µM]

Results for Cc1cccc(CNc2ncnc3ccc(-c4ccc(C(=O)N(C)C)cc4)cc23)c1 ?
Ub-GFP proteasome: inactive; Epigenetic mod: inactive[9.22 µM]; FLuc inh: inactive[2.29 µM]; HBB splice mod: inactive

How did O=C(Nc1ccc(N2CCCCC2)c(C(=O)O)c1)c1ccco1 do in these assays?
Ub-GFP proteasome: inactive; Bst PK mod: inactive; Epigenetic mod: inactive; FLuc inh: inactive; HBB splice mod: inactive; GBA mod: inactive

How did Cc1cccc(-c2cc3nc4c(c(N5CCOCC5)n3n2)CCCC4)c1 do in these assays?
Ub-GFP proteasome: inactive; Bst PK mod: inconclusive; Epigenetic mod: inactive; FLuc inh: 16µM; HBB splice mod: inactive; GBA mod: inactive

What do the screens show for `Cc1sc(NC(=O)c2ccccc2)c(C(=O)N2CCN(C)CC2)c1C`?
Ub-GFP proteasome: inactive; Bst PK mod: inactive; Epigenetic mod: inactive; FLuc inh: inactive; HBB splice mod: inactive; GBA mod: 12

What do the screens show for `CCCn1c(NCc2cccc(OC)c2OC)nc2ccccc21`?
Ub-GFP proteasome: inactive; Bst PK mod: inactive; Epigenetic mod: inactive; FLuc inh: inactive; HBB splice mod: inactive; GBA mod: inactive

How did Nc1c(Br)cc2oc(-c3ccccc3)nc2c1Br do in these assays?
Epigenetic mod: inactive; FLuc inh: inactive

Results for Cc1ccc(S(=O)(=O)N[C@H]2COC(=O)[C@@H](C)COC(=O)C/C=C\[C@H]2C)cc1 ?
FLuc inh: inactive[11.4 µM]; HBB splice mod: inactive[9.22 µM]

What do the screens show for `COc1cccc(C(=O)Nc2ccc(C)cc2)c1`?
Ub-GFP proteasome: inactive; Bst PK mod: inconclusive; Epigenetic mod: inactive; FLuc inh: 10µM; HBB splice mod: inactive; GBA mod: inactive

How did CCN(CC)c1ccc(C2C(C(=O)OCCOC(C)C)=C(C)NC3=C2C(=O)CCC3)cc1 (stereo not given) do in these assays?
Ub-GFP proteasome: inactive; Epigenetic mod: inactive; FLuc inh: inactive; HBB splice mod: inactive[9.22 µM]

Results for O=C(c1cc(-c2ccc(Cl)cc2)on1)N1CCOCC1 ?
Ub-GFP proteasome: inactive; Epigenetic mod: inactive; FLuc inh: 12.6µM; HBB splice mod: inactive; GBA mod: inactive

Results for O=C(Nc1ccc2c(c1)OCCO2)c1cncc(Br)c1 ?
Ub-GFP proteasome: inactive; Bst PK mod: inactive; Epigenetic mod: inactive; FLuc inh: 10µM; HBB splice mod: inactive; GBA mod: inactive

What do the screens show for `CC(=O)OC[C@@H]1O[C@H](C/C=N\O[C@@H](C)CN2CCCc3nc(C)c(C)cc32)C=C[C@@H]1OC(C)=O`?
FLuc inh: inactive[11.4 µM]; HBB splice mod: inactive[9.22 µM]

What do the screens show for `COc1ccc(NC(=O)c2ccc3c(c2)OCO3)cc1Cl`?
Ub-GFP proteasome: inactive; Epigenetic mod: inactive; FLuc inh: 3.16µM; HBB splice mod: inactive; GBA mod: inactive

Results for Cc1nnc(SCc2nnc(-c3ccc(Cl)cc3)o2)n1-c1ccccc1 ?
Ub-GFP proteasome: inactive; Bst PK mod: 7.53; Epigenetic mod: inactive; FLuc inh: inactive; HBB splice mod: inactive; GBA mod: inactive

Results for O=c1c2ccccc2nnn1CSc1nnc(-c2ccc3c(c2)OCO3)o1 ?
Ub-GFP proteasome: inactive; Bst PK mod: inactive; Epigenetic mod: inactive; FLuc inh: inactive; HBB splice mod: inactive; GBA mod: 8.81

How did CC/C=C1/OC(=O)c2ccccc21 do in these assays?
HBB splice mod: inactive

What do the screens show for `CC(C)(C)c1ccc(C(=O)Nc2nonc2-c2nc3ccccc3[nH]2)cc1`?
Ub-GFP proteasome: inactive; Bst PK mod: inactive; Epigenetic mod: inactive; FLuc inh: inactive; HBB splice mod: inactive; GBA mod: 2.44

What do the screens show for `CNC(=O)[C@H](C)/C=C(\c1cccnc1)C(NC(=O)OCc1ccccc1)c1ccc(C(=O)OC)cc1` (stereo not given in full)?
HBB splice mod: inactive

What do the screens show for `Fc1ccc(-c2nc3n(c2-c2ccncc2)CCS3)cc1`?
HBB splice mod: inactive

What do the screens show for `Nc1ccn([C@@H]2CC[C@H](CO)O2)c(=O)n1`?
Ub-GFP proteasome: inactive; Epigenetic mod: inactive; FLuc inh: inactive; HBB splice mod: inactive

How did NCCC[C@@H](CC(=O)N[C@@H]1CCNC[C@H]1C(=O)N[C@H](CC(=O)N[C@@H](CCC(=O)O)CC(=O)O)Cc1ccccc1)NC(=O)C[C@H](Cc1c[nH]c2ccccc12)NC(=O)[C@@H]1CCCC[C@H]1N do in these assays?
HBB splice mod: inactive

Results for CC1CCc2nc(NC(=O)c3ccco3)sc2C1 (stereo not given) ?
Ub-GFP proteasome: inactive; Bst PK mod: 1.21; Epigenetic mod: inactive; FLuc inh: 2µM; HBB splice mod: inactive; GBA mod: inactive

Results for COc1ccc(-c2cc(O)cc(O)c2)cc1 ?
Ub-GFP proteasome: inactive; Bst PK mod: inconclusive; Epigenetic mod: inactive; FLuc inh: 15.8µM; HBB splice mod: inactive; GBA mod: inactive

How did COc1ccc2sc(NC(=O)CC(C)C)nc2c1 do in these assays?
Ub-GFP proteasome: inactive; Bst PK mod: inactive; Epigenetic mod: inactive; FLuc inh: 25µM; HBB splice mod: inactive; GBA mod: inactive

Results for O=C(OCc1c(Cl)cccc1Cl)c1cnccn1 ?
Ub-GFP proteasome: inactive; Bst PK mod: 4.74; Epigenetic mod: inactive; FLuc inh: inactive; HBB splice mod: inactive; GBA mod: inactive

How did O=C(O)C/C=C\CC(=O)O do in these assays?
Ub-GFP proteasome: inactive[9.17 µM]; Epigenetic mod: inactive[9.22 µM]; FLuc inh: inactive[11.4 µM]; HBB splice mod: inactive[9.22 µM]

What do the screens show for `COc1ccc(-c2cn3c4c(sc3n2)CCCC4)cc1`?
Ub-GFP proteasome: inactive; Bst PK mod: 0.541; Epigenetic mod: inactive; FLuc inh: 0.631µM; HBB splice mod: inactive; GBA mod: inactive

Results for COCCn1c(C)cc(C(=O)CSc2nnc3ccccn23)c1C ?
Ub-GFP proteasome: inactive; Epigenetic mod: inactive; FLuc inh: 10µM; HBB splice mod: inactive

How did CCOc1ccc(-c2cc(CCCC(=O)NCc3cccnc3)no2)cc1 do in these assays?
Ub-GFP proteasome: inactive; Epigenetic mod: inactive; FLuc inh: 12.6µM; HBB splice mod: inactive

How did O=C(NCCSc1ccccc1)c1ccccc1 do in these assays?
Ub-GFP proteasome: inactive; Epigenetic mod: inactive; FLuc inh: inconclusive; HBB splice mod: inactive; GBA mod: inactive

What do the screens show for `COc1cc(C(=O)O[C@@H]2CC(C)=CC[C@@]3(C)CC[C@](O)(C(C)C)[C@H]23)ccc1O`?
Ub-GFP proteasome: inactive; Epigenetic mod: inactive[9.22 µM]; FLuc inh: inactive[11.4 µM]

How did Cc1cc2c(nc1C)CCCCN2C[C@H](C)O/N=C1/[C@H]2O[C@@H]2[C@@H](O)[C@H]2[C@H]1CCn1c(=O)n(-c3ccccc3)c(=O)n12 do in these assays?
FLuc inh: inactive[11.4 µM]; HBB splice mod: inactive[9.22 µM]
